# Compound activity (PubChem BioAssay)
# TDP43 rescue: TDP-43 toxicity inhibition in yeast; 410,000 compounds, 1.8% hits; Potency, µM (top dose mostly 46.1 µM), usual class: activators; TDP-43 expressing yeast growth rescue, BacTiter-Glo, 24 h; note: nearly all actives have a fitted effect of over 50% in size
#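 Yeast expressing TDP-43 (pregrown in raffinose, seeded at OD600=0.02 in galactose medium) exposed to compounds 24 hr at 30 deg C. Growth read by BacTiter-Glo luminescence; rescue of toxicity appears as increased signal.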
# Abeta rescue: compounds reversing amyloid beta toxicity in yeast; 410,000 compounds, 0.063% hits; yeast expressing A-beta42, growth rescue, OD600, 48 h; response scale: 0% DMSO, 100% iron-clioquinol control; AID 1347071; Potency, µM (top dose mostly 46.1 µM), most hits filed as activators; note: nearly all actives have a fitted effect of over 55% in size
#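 Growth rescue measured by 600 nm absorbance after 48 h yeast culture at 30 C with compound. Values normalized between DMSO and an equimolar ferric chloride plus clioquinol control.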
# aSyn rescue: inhibitors of alpha-synuclein toxicity in yeast; Yeast expressing alpha-synuclein, growth rescue, BacTiter-Glo, 24 h; Potency, µM (doses to about 46.1 µM), actives largely listed as activators; 370,000 compounds, 0.14% hits; note: nearly all actives have a fitted effect of over 65% in size
#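 Screening used galactose-induced yeast with toxic alpha-synuclein levels, exposed to compound for 24 hr at 30 deg C. Cell growth, read with BacTiter-Glo luminescence, gave the measured signal.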
# FUS suppressor: suppressors of FUS proteinopathy in yeast; 390,000 compounds, 0.24% hits; S. cerevisiae FUS-expressing, growth rescue, OD600, 24 h; AID 1347120; Potency, µM (top dose mostly 76.6 µM), usual class: activators; note: nearly all actives have a fitted effect of over 55% in size
#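 Galactose (2%) drives FUS expression in yeast precultured in raffinose; seeding density OD 0.005. Test compounds incubated 24hr at 30C and 99% humidity before absorbance at 600 nm was measured.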
# A number is an active result; n = inactive; u = inconclusive; x = no result shown; ! = not active in a repeat; [ ] = remark or other dose. Rows were chosen to be rich in hits. Some 2.1% of all compounds tested hit in one or more screens of this group. Calls come from the whole dose curve; as a rule, active = well fitted curve in the direction sought with a large enough effect; inconclusive = small, poorly fitted or top-dose-only effect, or another doubt; inactive = no such curve, though single readings can be large; an effect the other way counts as inactive or inconclusive.
SMILES,TDP43 rescue,Abeta rescue,aSyn rescue,FUS suppressor
CN(C(=O)c1oc(=O)c2ccccc2c1-c1ccccc1)c1cccc(Cl)c1,25µM,n,x,n
Cc1nn(C)cc1NC(=O)C[C@H]1CC[C@H]2[C@@H](COc3ccc(NC(=O)Nc4ccccc4)cc3C(=O)N2C)O1,x,x,x,n
NC(=S)N/N=C/c1ccc(-c2cc(Cl)c(Cl)cc2Cl)o1,n,13µM,n,n
O=C(Nc1ccc2nc(SCC(=O)N3CCCc4ccccc43)sc2c1)c1ccccc1,n,n,x,n
Cc1ccc(CNC(=O)c2cc3c(=O)n(Cc4ccco4)ccc3nc2C)cc1,n,n,x,n
Cc1ccc2nc(CN3CCN(S(=O)(=O)c4ccc(F)cc4)CC3)oc2c1,16µM,n,x,n
Oc1ccccc1CNc1cccc2cccnc12,14.1µM,n,n,n
CCOC(=O)N/N=C/c1cn(CCCOc2ccc(C)cc2)c2ccccc12,u,n,n,x
CC1CCCN(S(=O)(=O)c2ccc(NC(=O)CN3C(=O)NC(C)(c4ccccc4)C3=O)cc2)C1 (stereo unspecified),n,n,n,28µM
CCCCc1ccc(NC(=O)CC(C)=O)cc1,n,n,n,n
CCCCN(C)C(=O)CSc1nnc(-c2cc(OC)c(OC)c(OC)c2)o1,x,x,x,n
COc1ccc(-c2cc(=Nc3ccc(C(=O)O)cc3)c3cc(C)ccc3o2)cc1,18µM,n,n,n
COc1cccc(-c2cc(NC=O)c3ncc(-c4ccc(OC)c(OC)c4)n3c2)c1,u,n,n,u
c1ccc(Cn2c(-c3cncs3)nc3ccccc32)cc1,7.9µM,n,n,n
O=C(c1ccccc1)c1c[nH]c(C(=O)C(Cl)(Cl)Cl)c1,n,n,n,n
O=C(NCCNc1ccc([N+](=O)[O-])cc1C(F)(F)F)c1cccc(F)c1,u,u,n,x
O=C(NCc1ccccc1)c1ccccc1,n,n,n,n
CN(Cc1ccccc1)C(=O)OCc1cn(Cc2cccc(F)c2F)nn1,x,x,x,n
Fc1cccc(Cc2c(-c3ccco3)nc3c4ccccc4ccn23)c1,35µM,n,n,n
O=C(c1cccc(F)c1)N1CCC(c2nc3ccccc3s2)CC1,12.6µM,n,n,n
Cc1nc([N+](=O)[O-])cn1CC(O)c1ccc2c(c1)OCO2 (stereo unspecified),x,x,n,x
COc1cccc(/C=C/c2cnc3ccccc3n2)c1OC,x,x,n,x
COC(=O)C[C@@H]1CC[C@H]2[C@H](COc3ccc(NC(=O)Nc4cccc(C#N)c4)cc3C(=O)N2C)O1,x,x,x,n
CC1Oc2ccccc2C(=O)N(CC(=O)c2ccc3c(c2)OCCO3)C1=O (stereo unspecified),17.8µM,n,n,n
Cc1ccsc1CN(C(=O)c1oc2cc(Br)ccc2c1C)C1CCS(=O)(=O)C1 (stereo unspecified),n,n,x,u
SMILES,TDP43 rescue,Abeta rescue,aSyn rescue,FUS suppressor
C[C@H]1C2CC(OC(=O)Nc3ccc(F)cc3)C(C2)[C@H]2CCCCN21 (stereo partly specified),x,x,x,n
CCNC(=O)c1ccc2c(c1)sc1nc(-c3cccc(OC)c3)cn12,15.8µM,n,x,n
C[C@@H](c1ccccc1)N1C[C@@H](COCc2ccccc2)Oc2cc(N3CCC[C@H]3C(N)=O)ccc2S1(=O)=O,n,n,n,22µM
O=C1C=C(c2ccccc2)C[C@@H](c2ccc3c(c2)OCO3)C1,20µM,n,n,n
FC(F)(F)c1ccc2nc(CNc3nc(N4CCOCC4)nc4c3ncn4-c3ccsc3)[nH]c2c1,x,x,x,n
Cc1ccc(-n2nnnc2-c2cnoc2-c2cccc(F)c2)cc1,14µM,n,n,n
OC(c1ccccc1)(c1ccccc1)C1CCN(CCCNc2cccc(OC(F)(F)F)c2)CC1,x,x,x,n
COc1ccc(C2=Nn3c(nnc3-c3ccco3)SC2)cc1,22µM,n,n,n
COc1cccc(-c2nnc(-c3ccco3)o2)c1,16µM,n,n,n
CCOc1ccc(C(c2c(O)cc(C)n(Cc3ccco3)c2=O)N2CCN(C)CC2)cc1 (stereo unspecified),n,n,x,n
Cn1c(NCC(O)c2ccccc2)nc2c1c(=O)n(Cc1ccc(Cl)c(Cl)c1)c(=O)n2C (stereo unspecified),n,n,n,8.91µM
CCNc1nc(-c2sc(NC(=O)C(C)(C)C)nc2C)c(-n2cc(-c3ccccc3)nn2)s1,28µM,n,n,n
CCOc1ccc(NC(=O)CSc2nnc3c(n2)[nH]c2ccc(S(=O)(=O)N(C)C)cc23)cc1,x,x,n,x
Cc1ccccc1CN1CCCCC(NC(=O)c2cc(-c3ccccc3)no2)C1=O (stereo unspecified),x,x,x,n
CCN(CC)c1cc(C)c(/C=C/c2ccnc3ccccc23)cc1C,x,x,n,x
CC(NC(=S)Nc1cccc(C(F)(F)F)c1)C(C)(C)C (stereo unspecified),n,13µM,n,n
Cc1ccc2oc(-c3cccc(NC(=O)COc4ccc(Cl)cc4)c3C)nc2c1,x,x,n,x
COc1ccc(C(=O)N2CCC(Oc3cccnc3)CC2)c(OC)c1,x,x,x,n
O=[N+]([O-])c1cccc(-c2ccc(SCc3cccnc3)nn2)c1,16µM,n,n,n
CN(C)S(=O)(=O)c1ccc2nc(COCc3nc4ccc(S(=O)(=O)N(C)C)cc4[nH]3)[nH]c2c1,x,x,x,n
CCCCCCCCN1C(=O)[C@H](CC(=O)N2CCN(C(=O)c3ccco3)CC2)C[C@@]2(C(=O)OC)CCCCC=C12,14µM,n,n,u
Cc1ccccc1NC(=O)c1c(-c2ccccc2)noc1C,n,n,n,n
O=C(OCC#CCSc1nnc(-c2ccc(F)cc2)o1)c1ccc(F)cc1,x,x,x,n
Cc1ccc(C2CC(c3ccc(Cl)cc3)=NNC2=O)cc1 (stereo unspecified),22.4µM,n[9.22 µM],n,n
CCCC(=O)OC12CCCN(C1)/C(=C/c1cccc(N(C)C)c1)C2 (stereo unspecified),x,x,x,n
SMILES,TDP43 rescue,Abeta rescue,aSyn rescue,FUS suppressor
O=C(Nc1ccc2c(c1)OCO2)c1cc(C2CCCN(C(=O)C3CCCCC3)C2)on1 (stereo unspecified),35µM,n,n,n
Cc1cc(-c2ccc(C)c(S(=O)(=O)NCc3cccc(Br)c3)c2)on1,35µM,n,n,u
O=c1ccc(-c2ccccc2)nn1Cc1ccccc1,22µM,n,n,n
COc1ccc(C(=O)NCc2ccc3c(c2)CCN3C(=O)c2ccc(C)cc2)cc1,n,n,x,n
CC(=O)Oc1ccc(CN2C(=O)C(CCc3ccccc3)ON=C2c2cnccn2)cc1 (stereo unspecified),14.1µM,n,n,n
Cc1ccccc1NC(=O)[C@@H]1CC(=O)O[C@@H]1c1ccccc1,x,x,x,n
CC1(Cc2ccc3c(c2)OCO3)C(=O)Nc2ccc(-c3cccc(C(F)(F)F)c3)cc21 (stereo unspecified),n,n,n,n
Cc1cccc(/C=C/c2onc(C)c2[N+](=O)[O-])n1,13µM,n,u,n
COc1ccc(-c2n[nH]c(C)c2-c2cnn(-c3ccccc3)c2)c(O)c1,22µM,n,n,u
O=C1C=C(C#Cc2ccccc2)C[C@@H](c2ccc(F)cc2)C1,18µM,n,n,n
O=C(CSc1nc2ccccc2n1-c1ccccc1)Nc1ncc(Cl)cc1Cl,22.4µM,n,n,n
